# Experimental data as given in PubChem BioAssay AID1851 (National Center for Advancing Translational Sciences (NCATS), 2009).
# Out of some 16,000 compounds screened, about 2,600 (16%) were called active. Roughly 20% stayed inconclusive and do not appear here. Calls come from the whole dose curve; as a rule, active = well fitted curve in the direction sought with a large enough effect; inconclusive = small, poorly fitted or top-dose-only effect, or effect the other way; inactive = no such curve, though single readings can be large or run the other way. Only a sample is shown.
# Target: Cytochrome P450 2D6 (Homo sapiens) (UniProt P10635)
# Test: Cytochrome panel assay with activity outcomes
# Settings: recombinant CYP, pro-luciferin dealkylation, luminescence, p450-cyp2d6; series mostly up to 57.1 µM; activity, negative = inhibition: at the top concentration
# % is set by controls: 0 for no effect and ±100 for the full control effect.
# Cytochrome P450 2D6 (Homo sapiens), sequence (P10635 whole entry, looked up): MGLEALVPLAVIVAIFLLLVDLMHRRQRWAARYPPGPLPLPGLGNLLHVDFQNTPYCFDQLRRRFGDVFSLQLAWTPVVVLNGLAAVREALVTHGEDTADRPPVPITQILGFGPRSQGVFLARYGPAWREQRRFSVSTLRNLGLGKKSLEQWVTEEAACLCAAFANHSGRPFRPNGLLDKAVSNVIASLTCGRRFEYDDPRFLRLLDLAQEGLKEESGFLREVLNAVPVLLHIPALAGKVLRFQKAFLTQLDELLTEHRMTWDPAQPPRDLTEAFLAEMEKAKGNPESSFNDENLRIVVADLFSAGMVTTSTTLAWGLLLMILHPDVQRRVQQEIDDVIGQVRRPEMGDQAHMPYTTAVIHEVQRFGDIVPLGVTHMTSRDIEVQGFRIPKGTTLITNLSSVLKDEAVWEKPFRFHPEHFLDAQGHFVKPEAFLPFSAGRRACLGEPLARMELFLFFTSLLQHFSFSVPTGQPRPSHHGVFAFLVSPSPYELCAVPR
SMILES,AC50,"activity, negative = inhibition"
CCOC(=O)N/N=C1/C[C@@H](O)[C@@H](O)[C@@H]2[C@@H]3C(=O)N(CC)C(=O)[C@H]3CC[C@@H]12,,7.29% [at 11.4 µM] (inactive)
Cc1cccc(C(=O)NC(=S)N2CCN(C)CC2)c1,,0.609% (inactive)
COCCNC(=O)c1onc(CSc2ccc(Cl)cc2)c1C(=O)O,,-14% (inactive)
CSc1nsc(SC)c1C(=O)Nc1ccc(C)cc1,10 µM (active),
COc1ccc(NC(=O)N2CC[C@@]3(CCCN(C(=O)c4c(C)noc4C)C3)C2)cc1,,18.1% (inactive)
CO[C@H]1COC(=O)CCC[C@@H](C)[C@H](OC)COC(=O)[C@H]2CCCN2C(=O)C/C=C\[C@@H]1C,,6.78% [at 11.4 µM] (inactive)
O=C(COc1ccc(Cl)cc1)N1CCN(Cc2ccc3c(c2)OCO3)CC1,0.2 µM (active),
O=C(N/N=C/c1ccc(Sc2nc3ccccc3s2)c([N+](=O)[O-])c1)c1ccccn1,,4.06% (inactive)
O=C1CC(c2cccs2)c2cc3c(cc2N1)OCO3 (configuration not stated),8.91 µM (active),
CCC1NC(=S)N(C2CCCCC2)C1=O (configuration not stated),,1.35% (inactive)
Cn1cccc1C(=O)N1CCC2(CC1)CCN(c1ccc(-c3ccccc3)cc1)CC2,,-0.937% (inactive)
O=C(O)c1cc(S(=O)(=O)NCC2CCCO2)ccc1Cl (configuration not stated),,7.8% (inactive)
COCCn1c(=O)c(-c2cn(C)c3ccccc23)nc2cnc(Oc3ccc(OC)cc3)nc21,,-4.68% (inactive)
CN1CCN(c2nc(-c3ccoc3)nc3ccccc23)CC1,15.8 µM (active),
Cc1noc(C)c1-c1cncnc1NC1CC1,,-5.38% (inactive)
CC(=O)NC1=NN(c2ccccc2)C(=O)C1,,22.6% (inactive)
CCOC(=O)C1=NNC2(c3ccc(Cl)cc3)C(=O)N(c3cc(C)cc(C)c3)C(=O)C12 (configuration not stated),,-3.78% (inactive)
O=C1CN(c2nc(-c3ccccc3)c3cc(Br)ccc3n2)c2ccccc2N1,,-28.2% (inactive)
CCNc1ncc2nc(C)c(=O)n(CCc3ccccc3)c2n1,,-11.9% (inactive)
Clc1ccc(Cl)c(SCCCN2CCNCC2)c1,2.51 µM (active),
O=S(=O)(c1ccccc1)N1CCC2(CC1)CN(Cc1nccs1)C2,,1.8% (inactive)
CN1CCC(N(C)C(=O)CCc2nc3ccccc3c(=O)[nH]2)CC1,,5.72% (inactive)
COC(=O)C/C=C\[C@@H](C)[C@@H](/C=N\OC[C@@H]1O[C@H](c2ccccc2)C=C[C@@H]1Oc1ccc(OC)cc1)OC,,-17.7% [at 11.4 µM] (inactive)
COCCn1c(=O)c(-c2ccccc2)nc2cnc(Oc3cccc(Cl)c3)nc21,,-2.41% (inactive)

SMILES,AC50,"activity, negative = inhibition"
COc1ccc2c3c(ccc2c1)N[C@H](C(=O)O)CC3,,3.59% [at 11.4 µM] (inactive)
O=S(=O)(NCc1cc(-c2ccccc2Cl)no1)c1ccc(Cl)cc1,12.6 µM (active),
C/C(=N\OC(=O)c1cccc(C)c1)c1sc(-c2ccccc2)nc1C,,-11% (inactive)
Cc1cccc(N(NC(=O)C(C)(C)O)C(=O)c2ccccc2)c1,,3.13% (inactive)
Cc1nc2ccccc2c(=O)n1NC(=O)c1ccccc1Cl,,-4.16% (inactive)
CC1CCC(C(C)C)C(OCC(O)CN2CCN(Cc3ccccc3)CC2)C1 (configuration not stated),0.112 µM (active),
Cn1c(=O)c2c(nc(NCCNc3nc4c(c(=O)n(C)c(=O)n4C)n3C)n2C)n(C)c1=O,,14.2% [at 11.4 µM] (inactive)
COCCCNC(=O)CN(c1ccc(OC)cc1)S(=O)(=O)c1ccc(NC(C)=O)cc1,,-0.214% (inactive)
O=C(CN(c1ccccc1)S(=O)(=O)c1ccccc1)NCCSCc1ccco1,15.8 µM (active),
Cc1ccc2nc(N/N=C\c3cccc(C)n3)cc(C)c2c1,3.16 µM (active),
N#Cc1ccc(CN2CC3(CCN(C(=O)c4cccc(F)c4)CC3)C2)cc1,,-5.46% (inactive)
O=C(c1csnn1)N1CCC2(CC1)CCN(c1ccncc1)CC2,,-18.6% (inactive)
CCOc1cc(NC(=S)Nc2ccccc2)c(OCC)cc1NC(=O)c1ccc(OC)cc1,,19.1% (inactive)
Cc1cc(C)cc(N(C(=O)C2CCCC2)C2C=CS(=O)(=O)C2)c1 (configuration not stated),,-12.9% (inactive)
CC(C)c1nnc(NC(=O)CCC(=O)N2CCN(c3ccccn3)CC2)s1,,19.7% (inactive)
CC(=O)NC1C(OCCOc2ccc(Cl)cc2Cl)OC(COC(C)=O)C(OC(C)=O)C1OC(C)=O (configuration not stated),,-17.3% (inactive)
COc1ccc(N2C(=O)NC3CC2(C)Oc2ccccc23)cc1OC (configuration not stated),,-0.582% (inactive)
CCOC(=O)COc1cc(OCC(=O)OCC)c2c(=O)cc(-c3ccccc3)oc2c1,,32.3% (inactive)
Cc1ccccc1NC(=O)c1cccc2nc3ccccc3nc12,,-15.8% (inactive)
CCN(CC)C(=O)COc1ccc(S(=O)(=O)N2CCOCC2)cc1,,22.3% (inactive)
COc1ccc(S(=O)(=O)Nc2ccc(S(=O)(=O)N3CCCCC3)cc2)cc1C,inactive,
CN(CCC#N)C(=O)c1ccc(CNS(=O)(=O)c2ccc(F)cc2)cc1,28.2 µM (active),
CN(C)c1ccc(-c2nc(NCCc3cnc[nH]3)c3ccccc3n2)cc1,7.94 µM (active),
